Calls of active or inactive are those of the source.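 How the source made its calls, unless noted: active means inhibition at or above 50% at 10 µM; inactive means inhibition below 50%.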 Where a SMILES comes first, the peptide text is derived from it.
Columns and labels:
[1] = inhibitors of TNFa-induced NFkB p65 translocation, primary screen, imaging, HUVEC, MLSMR starter and 10KST1 sets (AID 438;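 active means inhibition above 20% together with a positive visual image hit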;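 further: compound added about 3h40 before a 20 min TNFalpha stimulation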;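 on inhibition: signal is the nuclear over cytoplasmic p65 intensity ratio per well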); settings: HUVEC TNFa-induced p65 nuclear translocation; cell count: measured here: nuclei count (cytotoxicity indicator), at 2.08 µM; inhibition: at 2 µM, stronger effect = higher value, 0% TNFa-plus-vehicle, 100% no-TNFa wells
[2] = inhibitors of mutant huntingtin aggregation, primary screen, imaging, exon1htt(103Q)mCFP cells, high-content imaging (AID 483;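 active means visual image review flags a hit and inhibition of aggregation exceeds 20%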;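 further: compound exposure lasted 3 days before fixation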;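 on nuclei count: percent of the per-plate median nuclei count of sample wells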); settings: exon1htt(103Q)mCFP cell line, aggregate imaging, at 2 µM; inhibition of aggregation: stronger effect = higher value; nuclei count: measured here: cell count, toxicity
[3] = inhibitors of E-selectin induction by TNFa, primary screen, imaging, HUVEC, immunofluorescence, MLSMR starter and 10KST1 sets (AID 487;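 active means visually confirmed hit in the image check and inhibition above 20%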;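 on inhibition: signal is fraction of cell area covered by stained E-selectin grains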;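 on nuclei count: 100% = median nuclei count of all wells on the same plate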); settings: HUVEC TNFalpha-induced E-selectin immunofluorescence imaging, at 2 µM; inhibition: stronger effect = higher value; nuclei count: measured here: cell number, toxicity
[4] = target: Voltage-gated potassium channel subunit beta-2 (Rattus norvegicus) (UniProt P62483); assay: KvBeta enzyme negative modulators, primary screen, biochemical, NADPH fluorescence (AID 622;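 active means fluorescence slope higher than the sample average by over 3 SD, cut at about -0.22 in these data, passing the limit was not always enough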;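 further: slope of raw intensity against log time taken from 70 to 1610 s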); settings: recombinant KvBeta, 4-cyanobenzaldehyde reduction, at 10 µM, stronger effect = higher value
Sequence of Voltage-gated potassium channel subunit beta-2 (Rattus norvegicus) (P62483 whole entry, looked up): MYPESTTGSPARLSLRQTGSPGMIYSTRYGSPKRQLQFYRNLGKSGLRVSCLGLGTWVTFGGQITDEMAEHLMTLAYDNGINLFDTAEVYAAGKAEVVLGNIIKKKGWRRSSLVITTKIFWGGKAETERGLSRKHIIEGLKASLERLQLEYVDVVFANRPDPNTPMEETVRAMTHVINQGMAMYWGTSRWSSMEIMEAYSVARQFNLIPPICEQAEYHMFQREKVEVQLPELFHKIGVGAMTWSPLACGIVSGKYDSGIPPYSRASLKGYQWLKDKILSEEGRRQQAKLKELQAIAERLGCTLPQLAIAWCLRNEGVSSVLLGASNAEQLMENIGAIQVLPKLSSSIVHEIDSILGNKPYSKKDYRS

[5] = target: Voltage-gated potassium channel subunit beta-2 (Rattus norvegicus) (UniProt P62483); assay: KvBeta positive modulators, primary screen, biochemical, NADPH fluorescence (AID 623;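 active means NADPH fluorescence slope more negative than the mean of all samples by about 3 SD, 99.7% confidence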;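 further: fluorescence intensity change per second fitted from 20 to 320 s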); settings: Recombinant KvBeta, NADPH fluorescence decrease slope, 10 min; at 10 µM; stronger effect = lower value
[6] = target: Alpha-2C adrenergic receptor (Homo sapiens) (UniProt P18825); assay: modulators of alpha2C/GIRK thallium flux, primary screen, cell-based, HEK293 alpha2C/GIRK1/2 (AID 624;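 active means fluorescence slope after compound addition differing from the mean of all screened samples at 99.7% confidence, in either direction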;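 further: slope of fluorescence ratio to pre-addition baseline per second over 15 to 24 s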); settings: thallium flux BTC fluorescence, at 10 µM, actives lie on both sides
Sequence of Alpha-2C adrenergic receptor (Homo sapiens) (P18825 whole entry, looked up): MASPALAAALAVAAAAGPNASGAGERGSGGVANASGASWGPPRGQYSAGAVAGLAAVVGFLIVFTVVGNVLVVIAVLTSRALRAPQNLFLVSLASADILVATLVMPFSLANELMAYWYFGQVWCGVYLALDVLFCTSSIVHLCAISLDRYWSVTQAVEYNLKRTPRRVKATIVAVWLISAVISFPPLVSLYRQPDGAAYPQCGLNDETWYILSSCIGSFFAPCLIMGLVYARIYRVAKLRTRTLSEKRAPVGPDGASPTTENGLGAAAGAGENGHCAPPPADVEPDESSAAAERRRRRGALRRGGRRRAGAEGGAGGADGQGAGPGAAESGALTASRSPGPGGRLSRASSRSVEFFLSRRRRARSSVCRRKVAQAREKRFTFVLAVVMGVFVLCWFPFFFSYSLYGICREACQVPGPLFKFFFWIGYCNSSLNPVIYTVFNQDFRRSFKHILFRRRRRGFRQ

[7] = inhibitors of Sendai virus-induced IRF3 signaling, primary screen, TLR/RLR signaling modifier project, cell-based, Sendai virus stimulus, luciferase, 10K MLSCN set (AID 602276); settings: HEK293 RL24 IRF3 luciferase reporter, at 10 µM, stronger effect = higher value;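 further: firefly luciferase from ISG56 promoter only with Renilla not read in this screen; 0% = Sendai virus plus DMSO and 100% = medium plus DMSO without virus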
[8] = inhibitors of poly I:C-induced TLR3 signaling, primary screen, cell-based, poly I:C stimulus, luciferase, 10K MLSCN set (AID 602277;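 active means inhibition of the reporter signal at or above 50%; inactive means inhibition below 50%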); settings: HEK293-TLR3 RL24 IRF3 luciferase reporter, at 10 µM, stronger effect = higher value

Row | Structure (SMILES) | cell count [1] | inhibition [1] | inhibition of aggregation [2] | nuclei count [2] | inhibition [3] | nuclei count [3] | fluorescence slope [4] | NADPH fluorescence slope [5] | slope [6] | inhibition [7] | inhibition [8]
1 | O=C(OCN1C(=O)c2ccccc2C1=O)C1CCCCC1 | 391 | 3.5% (inactive) | 3.5% (inactive) | 95.3% | -43.8% (inactive) | 113% | -0.348 (inactive) | -5e-05 (inactive) | 0.00442 (inactive) | 6.81% (inactive) | 12.4% (inactive)
2 | CCOC(=O)c1ccc(Oc2cc(C)nc(SC)n2)cc1 | 484 | 10.1% (inactive) | 13.3% (inactive) | 117% | -192% (inactive) | 134% | -0.47 (inactive) | -9.6e-06 (inactive) | 0.00614 (inactive) | 15.8% (inactive) | 19.9% (inactive)
3 | O=C(NCC(=O)N(c1ccc2c(c1)OCCO2)C(C(=O)NC1CCCC1)c1ccco1)c1ccco1 (stereo not drawn) | 245 | 17.9% (inactive) | -23.9% (inactive) | 83.9% | 20.3% (inactive) | 95.6% | -0.409 (inactive) | 3.7e-05 (inactive) | 0.00578 (inactive) | -2.48% (inactive) | -2.78% (inactive)
4 | CCCOC(=O)CSc1nc(N)c(C#N)c(CC)c1C#N | 377 | 3.3% (inactive) | 18% (inactive) | 97.7% | -97.1% (inactive) | 113% | -0.532 (inactive) | -2.3e-05 (inactive) | 0.00456 (inactive) | -7.11% (inactive) | -13.9% (inactive)
5 | O=C(NC1CC1)C1CCN(c2ccc(S(=O)(=O)N3CCOCC3)cc2)CC1 | 735 | -4.1% (inactive) | -4.3% (inactive) | 110% | -14.8% (inactive) | 101% | -0.476 (inactive) | -5e-06 (inactive) | 0.00268 (inactive) | -7.23% (inactive) | 20.7% (inactive)
6 | Cc1cccc(N2CCN(C(=O)c3cc4ccccc4oc3=O)CC2)c1C | 712 | -2.8% (inactive) | -28.9% (inactive) | 93.7% | -22.9% (inactive) | 117% | -0.565 (inactive) | -2.1e-05 (inactive) | 0.00624 (inactive) | -10.3% (inactive) | -10.8% (inactive)
7 | CCN(C(=O)c1c(OC)cccc1OC)c1nnc(-c2cccnc2)s1 | 892 | 3.3% (inactive) | -35.8% (inactive) | 105% | -49.6% (inactive) | 137% | -0.336 (inactive) | -3.4e-05 (inactive) | 0.00467 (inactive) | 8.32% (inactive) | 18.6% (inactive)
8 | Cc1ccc(S(=O)(=O)Cc2ccc(C(=O)N3CCN(Cc4ccccc4)CC3)o2)cc1 | 760 | -9.8% (inactive) | -10.9% (inactive) | 101% | -76.2% (inactive) | 118% | -0.569 (inactive) | -1.3e-05 (inactive) | 0.00635 (inactive) | 10.7% (inactive) | 37.2% (inactive)
9 | COc1ccc(-c2nc(C)sc2CC(=O)O)cc1 | 533 | -15.7% (inactive) | 21% (inactive) | 93.9% | -1.1% (inactive) | 101% | -0.463 (inactive) | -8.6e-06 (inactive) | 0.00658 (inactive) | 11.4% (inactive) | 28.3% (inactive)
10 | CCCN1CCN(CCCNC(=O)Cn2ncc3c4ccccc4n(C)c3c2=O)CC1 | 509 | -3% (inactive) | -2.1% (inactive) | 101% | -61.4% (inactive) | 110% | -0.615 (inactive) | 2.2e-07 (inactive) | 0.00665 (inactive) | -2.18% (inactive) | 34.8% (inactive)
11 | COc1cccc(-c2cc(C(F)(F)F)n3ncc(C(=O)O)c3n2)c1 | 382 | -2.6% (inactive) | 13.4% (inactive) | 94.7% | -22.3% (inactive) | 73.7% | -0.576 (inactive) | -5.3e-05 (inactive) | 0.00328 (inactive) | 11% (inactive) | 20.4% (inactive)
12 | COc1ccc(C(=O)N2CCCc3ccccc32)cc1 | 433 | 2.5% (inactive) | -1.4% (inactive) | 107% | 4.7% (inactive) | 110% | -0.519 (inactive) | -8e-05 (inactive) | 0.00477 (inactive) | 7.26% (inactive) | 5.78% (inactive)
13 | CCOC(=O)N1CCC(n2c(=S)[nH]c3cc(OC)c(OC)cc3c2=O)CC1 | 471 | 4.8% (inactive) | -23.4% (inactive) | 108% | -6.8% (inactive) | 105% | -0.631 (inactive) | 4.7e-05 (inactive) | 0.00633 (inactive) | 14.4% (inactive) | 23.2% (inactive)
14 | COc1ccc(Cc2nnc(NC(=O)Cc3cccs3)s2)cc1 | 674 | -27.6% (inactive) | 8.6% (inactive) | 105% | 14.9% (inactive) | 101% | -0.568 (inactive) | 2.7e-05 (inactive) | 0.0056 (inactive) | -11% (inactive) | 100% (active)
15 | O=C(CNC(=O)c1cc2ccccc2o1)NCc1cccs1 | 420 | 3.6% (inactive) | -2.1% (inactive) | 107% | -57.3% (inactive) | 112% | -0.469 (inactive) | -1.5e-06 (inactive) | 0.0103 (inactive) | 5.59% (inactive) | 16.2% (inactive)
16 | COc1ccc(C)cc1NC(=O)COCC(=O)O | 710 | -28.6% (inactive) | 4.1% (inactive) | 100% | -22.9% (inactive) | 102% | -0.605 (inactive) | -1.6e-05 (inactive) | 0.00568 (inactive) | -0.927% (inactive) | 9.35% (inactive)
17 | CCOc1ccc(OCc2cccc(C(=O)N3CCOCC3)c2)cc1 | 383 | 3.1% (inactive) | -7.6% (inactive) | 101% | -148% (inactive) | 117% | -0.407 (inactive) | -6.4e-05 (inactive) | 0.00492 (inactive) | -39.6% (inactive) | -97.2% (inactive)
18 | Cc1ccc2cc3cc(C(=O)NCCN4CCOCC4)oc3nc2c1 | 760 | -5% (inactive) | 3.7% (inactive) | 105% | -36.3% (inactive) | 111% | -0.0588 (inactive) | -2.5e-05 (inactive) | 0.00283 (inactive) | 7.18% (inactive) | 8.18% (inactive)
19 | Cc1nc2ccccc2c2oc(C(=O)NCCCN3CCCC3=O)cc12 | 472 | 1.3% (inactive) | -37.4% (inactive) | 76% | -36.2% (inactive) | 106% | -0.527 (inactive) | -2e-05 (inactive) | 0.00837 (inactive) | 10.3% (inactive) | 7.6% (inactive)
20 | CCOC(=O)c1[nH]c(C)c(C(=O)N2CCN(C(=O)c3ccco3)CC2)c1C | 780 | -13.4% (inactive) | 2.2% (inactive) | 110% | -102% (inactive) | 101% | -0.5 (inactive) | 1.2e-05 (inactive) | 0.00532 (inactive) | 16.8% (inactive) | 18.7% (inactive)
21 | COc1ccc(C(=O)N(CCCO)Cc2cc3c(C)ccc(C)c3[nH]c2=O)cc1OC | 647 | -3% (inactive) | 12.4% (inactive) | 91.4% | 19.2% (inactive) | 86.7% | -0.389 (inactive) | -0.00013 (inactive) | 0.00636 (inactive) | 8.26% (inactive) | 19% (inactive)
22 | CCOC(=O)c1sc(NC(=O)c2noc3c2CCCC3)c(C(=O)OCC)c1C | 688 | -2.9% (inactive) | -14.8% (inactive) | 120% | -47.9% (inactive) | 87.6% | -0.549 (inactive) | 1e-05 (inactive) | 0.0086 (inactive) | 2.17% (inactive) | 6.46% (inactive)
23 | CC1=C(C(=O)OCC(C)C)C(c2cc3c(cc2Br)OCO3)NC(=O)N1C (stereo not drawn) | 425 | -3.6% (inactive) | -13.3% (inactive) | 98.5% | -103% (inactive) | 118% | -0.44 (inactive) | -3.6e-05 (inactive) | 0.00323 (inactive) | 11.4% (inactive) | 34.6% (inactive)
24 | CC(=O)NC(C(=O)NCC(N)=O)C(C)C (stereo not drawn) (HELM PEPTIDE1{[ac].[CC(C)C(N[*:1])C(=O)[*:2]].G.[am]}$$$$V2.0) | 517 | -15.2% (inactive) | -13.6% (inactive) | 89.2% | 9.9% (inactive) | 109% | -0.59 (inactive) | -3.6e-05 (inactive) | 0.00838 (inactive) | -3.54% (inactive) | -10.4% (inactive)
25 | S=c1[nH]nc(-c2cccc(Br)c2)o1 | 242 | 12.7% (inactive) | 15.6% (inactive) | 110% | -57.8% (inactive) | 120% | -0.361 (inactive) | 1.9e-05 (inactive) | 0.0039 (inactive) | 4.14% (inactive) | 8.86% (inactive)
26 | CC(=O)Nn1c(C)nnc1-n1nc(C)cc1C | 594 | -9.2% (inactive) | 11.6% (inactive) | 94.1% | -52.4% (inactive) | 117% | -0.474 (inactive) | -9.2e-05 (inactive) | 0.00573 (inactive) | 5.42% (inactive) | 18.4% (inactive)
27 | CCCCOCP(=O)(CCCC)COCCCC | 369 | 0% (inactive) | 8.7% (inactive) | 88.5% | -35.3% (inactive) | 100% | -0.459 (inactive) | -8.4e-05 (inactive) | 0.00748 (inactive) | 11.3% (inactive) | 22% (inactive)
28 | Cc1nc2sc(C(c3ccco3)N3CCN(c4ccccc4F)CC3)c(O)n2n1 (stereo not drawn) | 226 | -5.9% (inactive) | 3.8% (inactive) | 104% | -0.8% (inactive) | 114% | -0.436 (inactive) | -6.1e-06 (inactive) | 0.00573 (inactive) | 7.27% (inactive) | 10.5% (inactive)
